Test results reported in PubChem BioAssay AID463173 (ICCB-Longwood Screening Facility, Harvard Medical School, 2010).
Out of some 52,000 compounds screened, about 4,300 (8.3%) were called active. The entries come from a sample that favours actives as a whole. Values without a mark were called inactive. No stated cut-off is given here; in the data, active means survival mostly below about 52% (no sharp cut-off); inactive means mostly above about 56%.

Tested on: DeltatarO mutant
Assay: S. aureus survival, RN4220 and DeltatarO strains – OD600, teichoic acid synthesis inhibitors, primary screen (AID 463173)
Conditions: S. aureus RN4220 wild type/DeltatarO growth, OD600, 18 h, stronger effect = lower value, screened at 18.75 µg/mL (by protocol)

SMILES | survival
CC(=O)Nc1ccc(NS(=O)(=O)c2cc(Br)cc3c2N(C(=O)C2CC2)CC3)cc1 | 74%
O=C(Nc1nnc(S(=O)(=O)N2CCOCC2)s1)c1ccccc1F | 86%
CCSc1ncc(Cl)c(C(=O)Nc2sc3c(c2C(=O)NC)CCCC3)n1 | 82%
COc1ccc(NS(=O)(=O)c2ccc(NS(=O)(=O)c3ccc4c(c3)OCCO4)cc2)cc1 | 116%
Cc1ccc(Cn2c(CCCNC(=O)c3ccco3)nc3ccccc32)cc1 | 77%
CCc1ccc(S(=O)(=O)c2nnn3c2nc(N2CCOCC2)c2sccc23)cc1 | 83%
CC(NC(=O)c1ccc2c(c1)N(Cc1cccc(F)c1)C(=O)c1ccccc1S2)c1ccccc1 (centres undefined) | 89%
COc1ccccc1OCc1nnc(SCC(=O)N(C)C)o1 | 52%
Cc1ccccc1CNC(=O)c1ccc2nc(C(C)C)oc2c1 | 83%
COc1ccc(NC(=O)NC(C)c2c(-n3cccc3)sc(C)c2C)cc1OC (centres undefined) | 58%
COc1ccc(Cl)cc1NC(=O)Cn1ncc2c3ccccc3n(Cc3ccccc3)c2c1=O | 125%
Cc1cc(C)cc(OC(=O)c2cc(-c3ccc4c(c3)OCCO4)on2)c1 | -2% (active)
CCc1ccc(C2=CC(c3cccc(C)c3)n3c(nc4ccccc43)N2)cc1 (centres undefined) | 80%
Cc1ccc(/C=C(\C#N)C(=O)NC2CCCCCC2)o1 | 92%
Cc1ccc(NC(=O)CCC(=O)N2Cc3ccccc3Oc3ncccc32)cc1Cl | 83%
CCC(=O)Nc1nnc(C(C)(C)C)s1 | 51% (active)
COc1cccc(C(=O)N(Cc2cccnc2)c2nc3c(OC)ccc(C)c3s2)c1OC | 73%
Cc1cc(C)c(NC(=O)C2CCN(C(=O)N3CC(C)Oc4ccc(Cl)cc43)CC2)c(C)c1 (centres undefined) | 56%
O=C(Nc1nnc(S(=O)(=O)N2CCc3ccccc32)s1)c1ccccc1Cl | 20% (active)
COc1ccc2c(c1)c(=O)c(C(=O)c1ccc(F)cc1)cn2CC(=O)Nc1ccc2c(c1)OCCO2 | 65%

SMILES | survival
CCc1ccc2[nH]cc(S(=O)(=O)c3ccc(C(C)C)cc3)c(=O)c2c1 | 62%
Cc1nc(CC(=O)Nc2ccc(N(C)C)cc2)cs1 | 45% (active)
CC(=O)N1CCCc2cc(S(=O)(=O)N3CCCCC3)ccc21 | 47% (active)
CCOC(=O)c1cc(S(=O)(=O)Nc2cc(C)c(Cl)cc2OC)[nH]n1 | 77%
COc1ccc(CCNC(=O)c2ccc3c(c2)N(Cc2cc(C)ccc2C)C(=O)c2ccccc2S3=O)cc1OC (centres undefined) | 70%
CCc1ccc(NC(=O)CC2C(=O)OCCN2CC)cc1 (centres undefined) | 5% (active)
Cc1ccccc1OCCn1c(-c2ccc(Cl)cc2)nc2ccccc2c1=O | 57%
Cc1ccc(-c2ccc(=O)n(C(C)C(=O)Nc3ccccc3Cl)n2)cc1C (centres undefined) | 66%
Cc1cccc(NS(=O)(=O)c2ccc3c(c2)CC(C)N3C(=O)C2CCC2)c1C (centres undefined) | 78%
Cc1ccc2c(=O)cc(C(=O)Nc3sc4c(c3C(=O)NCC3CCCO3)CCCC4)oc2c1C (centres undefined) | 85%
CCOc1ccccc1NC(=O)C(CC)n1c(C(=O)OC)cc2occc21 (centres undefined) | -4% (active)
Cc1ccc2c(=O)cc(C(=O)Nc3nc4ccc(Cl)cc4s3)oc2c1C | 39% (active)
CC1=C(c2ccc(C)cc2)S(=O)(=O)NC1=NCCCN1CCN(c2ccccc2F)CC1 | 74%
O=C(NCCc1csc(-c2ccc(F)cc2)n1)c1cccs1 | 72%
CC1=C(C(=O)OC2CCCCCC2)C(c2ccc(Cl)cc2Cl)CC(=O)N1 (centres undefined) | 81%
Cc1cccc(-n2c(SCC(N)=O)nc3ccccc3c2=O)c1 | 90%
CC1(C)Oc2ccc(C(=O)Nc3ccccc3)cc2N(CC(=O)N2CCCC2)C1=O | 103%
CCn1cc(C(=O)NCc2ccccc2)c(=O)c2cc(S(=O)(=O)N3CCc4ccccc4C3)ccc21 | 73%
CCOCCCNC(=O)Cn1ncc2c([nH]c3ccc(C)cc32)c1=O | 83%
Cc1ccc(S(=O)(=O)N(CCO)Cc2ccccc2)cc1 | 87%

SMILES | survival
Cc1ccccc1CNC(=O)C(C)n1nc(C)n2c(cc3occc32)c1=O (centres undefined) | 68%
Cc1ccc(CSc2nc3cccnc3n2Cc2ccc(C(=O)NCCc3cccs3)cc2)cc1 | 135%
CC1CCC(NC(=O)c2ccc(CS(=O)(=O)c3cccc(C(F)(F)F)c3)o2)CC1 (centres undefined) | 75%
COc1ccc(CNC(=O)c2cc3cc(C)ccc3n2C)cc1 | 74%
COc1ccccc1C(=O)NCc1ccc2c(c1)CCN2C(=O)c1cccc(C)c1 | 77%
CCN1C(=O)C(O)(C(C)C(=O)c2ccccc2)c2ccccc21 (centres undefined) | 57%
Cc1ccc(OCC(=O)Nc2ccc(S(=O)(=O)N3CCOCC3)cc2)c(C)c1 | 94%
Cc1ccc2nc(-c3cccc(NC(=O)c4cccc5ccccc45)c3)oc2c1 | 50%
CCS/C(=C(\C#N)C(N)=O)c1ccc(-c2ccccc2)[nH]1 | 59%
O=C(Nc1ccc(C(F)(F)F)cc1)C1CCC(CNS(=O)(=O)c2cccc3nsnc23)CC1 (centres undefined) | 49%
CC(=O)NCCNC(=O)CCCc1nnc2n(C)c(=O)c3sccc3n12 | 93%
CC(=O)Nc1ccc(NC(=O)CCCn2nc(C)c3sc4ccccc4c3c2=O)cc1 | 83%
CCOC(=O)CSc1nc2ccccc2c(=O)n1-c1cccc(C)c1 | 31% (active)
Cc1cc(C(=O)O)c(CN2CCCC2)o1 | 74% (active)
CCn1c(CN2CCOCC2)nc2cc(NC(=O)c3cc(OC)c(OC)c(OC)c3)ccc21 | 89%
Cc1cc(Sc2ccc(Cl)cc2)nc2ccccc12 | 45%
COc1ccc(Nc2cc(C(=O)NCc3ccccc3)c3ccccc3n2)cc1 | 97%
COc1ccc(C2c3c(oc4ccc(F)cc4c3=O)C(=O)N2Cc2ccc3c(c2)OCO3)cc1 (centres undefined) | 59%
COC(=O)CSc1nc2c(cc1C#N)CCCC2 | 106%
